Tested on: Vero E6 infected with SARS-CoV-2
Experiment: inhibition of SARS-CoV-2 cytopathic effect; higher = more antiviral protection, active = above 15
Conditions: 48 h

Measured: inhibition of SARS-CoV-2 cytopathic effect

CN1C(=O)N(c2cc(Cl)cc(Cl)c2)C(=O)[C@]12CN(c1ccc(C(=O)O)cn1)C[C@H]2c1ccc(C#N)cc1
inactive: 1 nM 1.7% | 8.33 nM 0.43% | 100 nM 1.42% | 833.33 nM 1.84% | 10000 nM 1.57%

OCCOc1ccc(/C(=C(/CCCl)c2ccccc2)c2ccccc2)cc1 [ospemifene]
inactive: 1 nM -2.23% | 8.33 nM 1.01% | 100 nM 3.19% | 833.33 nM 3.68% | 10000 nM 8.11%

CN(C)C(=O)Oc1cccc([N+](C)(C)C)c1 [neostigmine]
inactive: 1 nM 1.41% | 8.33 nM 0.51% | 100 nM 0.73% | 833.33 nM -1.4% | 10000 nM -0.84%

C[C@H](Cc1ccc(OCC(=O)O)cc1)NC[C@H](O)c1cccc(Cl)c1
inactive: 1 nM -1% | 8.33 nM 0.79% | 100 nM 2.24% | 833.33 nM 0.59% | 10000 nM 0.72%

N[C@@H](C(=O)O)[C@@H](OCc1ccccc1)C(=O)O.N[C@H](C(=O)O)[C@H](OCc1ccccc1)C(=O)O
inactive: 1 nM -0.96% | 8.33 nM 0.96% | 100 nM -0.27% | 833.33 nM -0.54% | 10000 nM 1.19%

Cc1cnc(C(=O)O)c[n+]1[O-] [acipimox]
inactive: 1 nM -1.88% | 8.33 nM -0.46% | 100 nM -1.4% | 833.33 nM -2.17% | 10000 nM -1.06%

CCCCCCC[N+](CC)(CC)CCCCc1ccc(Cl)cc1 [clofilium]
inactive: 1 nM 2.85% | 8.33 nM 1.44% | 100 nM 1.58% | 833.33 nM 1.2% | 10000 nM 3.38%

O=c1[nH]c(=O)n([C@H]2C[C@H](O)[C@@H](CO)O2)cc1I [idoxuridine]
inactive: 1 nM 1.04% | 8.33 nM -1.19% | 100 nM 2.65% | 833.33 nM -0.31% | 10000 nM -2.33%

c1ccc(N2CCN(CCCOc3ccc4c(c3)OCO4)CC2)cc1
inactive: 1 nM -0.84% | 8.33 nM -2.11% | 100 nM -4.95% | 833.33 nM -3.5% | 10000 nM -4.64%

COC(=O)/C=C/C(=O)N[C@@H]1CC[C@@]2(O)[C@H]3Cc4ccc(O)c5c4[C@@]2(CCN3CC2CC2)[C@H]1O5 [beta-funaltrexamine]
inactive: 1 nM -1.34% | 8.33 nM 1.21% | 100 nM -0.8% | 833.33 nM 1.68% | 10000 nM 6.01%

O=C(/C=C\n1cnc(-c2cc(C(F)(F)F)cc(C(F)(F)F)c2)n1)N1CC(F)(F)C1
inactive: 1 nM 2.37% | 8.33 nM -1.09% | 100 nM -2.84% | 833.33 nM -7.74% | 10000 nM -16.6%

CCc1c(C(=O)NCCc2ccc(N3CCCCC3)cc2)[nH]c2ccc(Cl)cc12
inactive: 1 nM 1.1% | 8.33 nM 2.93% | 100 nM 4.96% | 833.33 nM 2.28% | 10000 nM -2.19%

Cn1c2cc([S+](C)[O-])sc2c2cnn(Cc3cccc(N)c3)c(=O)c21 (stereo not given)
inactive: 1 nM -0.28% | 8.33 nM -0.88% | 100 nM 5.04% | 833.33 nM 3.73% | 10000 nM 4.31%

NS(=O)(=O)c1cc(Cl)c(Cl)c(S(N)(=O)=O)c1 [diclofenamide]
inactive: 1 nM -2.99% | 8.33 nM -2.1% | 100 nM -3.44% | 833.33 nM 0.21% | 10000 nM -2.7%

C[C@@H]1C(=O)O[C@H]2C[C@@]34[C@H]5C[C@@H](C(C)(C)C)[C@]36[C@@H](OC(=O)[C@@H]6O)O[C@@]4(C(=O)O5)[C@]21O [Ginkgolide A]
inactive: 1 nM 3.54% | 8.33 nM 2.25% | 100 nM 2.7% | 833.33 nM 1.3% | 10000 nM -1.89%

C[C@H](Nc1ncnc2nc[nH]c12)c1cc2cccc(Cl)c2c(=O)n1-c1ccccc1 [duvelisib]
inactive: 1 nM -1.06% | 8.33 nM -0.83% | 100 nM -1.82% | 833.33 nM 0.25% | 10000 nM -3.79%

CC(C)OC(=O)[C@H](C)N[P@](=O)(CO[C@H](C)Cn1cnc2c(N)ncnc21)Oc1ccccc1 [tenofovir-alafenamide]
inactive: 1 nM -2.51% | 8.33 nM -1.55% | 100 nM -0.12% | 833.33 nM -2.51% | 10000 nM 3.48%

Nc1nonc1/C(=N/O)Nc1ccc(F)c(Cl)c1
inactive: 1 nM 5.29% | 8.33 nM 3.44% | 100 nM 2.09% | 833.33 nM 0.57% | 10000 nM -2.02%

C[C@@H]1C[C@H]2[C@@H]3CCC4=CC(=O)C=C[C@]4(C)[C@@]3(F)[C@@H](O)C[C@]2(C)[C@H]1C(=O)CO [desoximetasone]
inactive: 1 nM -2.66% | 8.33 nM 0.15% | 100 nM -1.47% | 833.33 nM 1.96% | 10000 nM 0.8%

CCN1CCN(Cc2ccc(Nc3ncc(F)c(-c4cc(F)c5nc(C)n(C(C)C)c5c4)n3)nc2)CC1 [abemaciclib]
inactive: 1 nM -2.71% | 8.33 nM -0.27% | 100 nM -1.26% | 833.33 nM 11.9% | 10000 nM 12.3%

Cc1c(C)c2c(c(C)c1O)CC[C@@](C)(CCC[C@H](C)CCC[C@H](C)CCCC(C)C)O2 [vitamin-E]
inactive: 1 nM 3.32% | 8.33 nM 3.3% | 100 nM 2.84% | 833.33 nM 0.81% | 10000 nM 0.23%

CCCc1c2oc(C(=O)O)cc(=O)c2cc2c(=O)cc(C(=O)O)n(CC)c12 [nedocromil]
inactive: 1 nM 2.42% | 8.33 nM 1.24% | 100 nM 0.71% | 833.33 nM 1.06% | 10000 nM 0.79%

CCOC(=O)n1ccn(C)c1=S [carbimazole]
inactive: 1 nM -1.34% | 8.33 nM -2.13% | 100 nM -2.63% | 833.33 nM -3.71% | 10000 nM 1.38%

CC(C)(C)NC[C@H](O)COc1cccc2c1CCCC2=O [levobunolol]
inactive: 1 nM -6.66% | 8.33 nM -1.55% | 100 nM -0.235% | 833.33 nM 2.58% | 10000 nM 2.67%

Cc1cccc(-c2[nH]c(CNc3ccccc3F)nc2-c2ccc3ncnn3c2)n1
inactive: 1 nM 0.31% | 8.33 nM 3.47% | 100 nM 1.38% | 833.33 nM 1.08% | 10000 nM 2.46%

O=C(c1cc(S(=O)(=O)Nc2ccccc2F)c(F)cc1Cl)N1CCN2CCC[C@@H]2C1
inactive: 1 nM 1.66% | 8.33 nM 2.06% | 100 nM 1.64% | 833.33 nM 8.06% | 10000 nM -1.59%

Nc1cc(C(F)(F)F)c(-c2cc(N3CCOCC3)nc(N3CCOCC3)n2)cn1 [buparlisib]
inactive: 1 nM 2.05% | 8.33 nM 0.38% | 100 nM -0.73% | 833.33 nM -3.58% | 10000 nM -12.6%

COc1cc(C(=S)N2CCOCC2)ccc1O [vanitiolide]
inactive: 1 nM -0.99% | 8.33 nM -1.31% | 100 nM -0.6% | 833.33 nM 2.4% | 10000 nM -0.14%

CCCCN1CCCCC1C(=O)Nc1c(C)cccc1C (stereo not given) [bupivacaine]
inactive: 1 nM 2.92% | 8.33 nM -0.56% | 100 nM -2.62% | 833.33 nM 1.82% | 10000 nM 0.61%

Cc1ccccc1CN1C(=O)C2=C(CCN(Cc3ccccc3)C2)N2CCN=C12
inactive: 1 nM 0.63% | 8.33 nM 0.83% | 100 nM 0.4% | 833.33 nM 3.83% | 10000 nM 0.84%

C[C@@H]1C[C@@H]([C@H](O)CC2CC(=O)NC(=O)C2)C(=O)[C@@H](C)C1 [cycloheximide]
inactive: 1 nM 2.12% | 8.33 nM 2.86% | 100 nM 6.34%
active: 833.33 nM 27.6% | 10000 nM 17.4%

CCCN(CCC)C(=O)C1=Cc2ccc(-c3ccc(C(=O)N4CCCC4)cc3)cc2N=C(N)C1 [motolimod]
inactive: 1 nM 0.77% | 8.33 nM 0.05% | 100 nM 1.88% | 833.33 nM 1.37% | 10000 nM -1.01%

O=C(O)c1c(Sc2ccccc2)c2cc(Cl)ccc2n1Cc1ccc(Cl)cc1
inactive: 1 nM 1.19% | 8.33 nM -0.87% | 100 nM -0.5% | 833.33 nM 3.75% | 10000 nM 1.7%

CCCCCCc1ccc(O)cc1O [hexylresorcinol]
inactive: 1 nM 1.73% | 8.33 nM 1.1% | 100 nM 2.21% | 833.33 nM 4.02% | 10000 nM 3.14%

CN1CCOC(c2ccccc2)c2ccccc2C1 (stereo not given) [nefopam]
inactive: 1 nM 1.99% | 8.33 nM 0.54% | 100 nM 2.72% | 833.33 nM -1.03% | 10000 nM -1.47%

O=C(/C=C/c1c(C(=O)O)[nH]c2cc(Cl)cc(Cl)c12)Nc1ccccc1 [gavestinel]
inactive: 1 nM -3.94% | 8.33 nM -3.2% | 100 nM -2.69% | 833.33 nM -2.17% | 10000 nM -3.95%

CC(C)n1nc(-c2cc3cc(O)ccc3[nH]2)c2c(N)ncnc21
inactive: 1 nM 1.52% | 8.33 nM 2.09% | 100 nM 1.4% | 833.33 nM 2.07% | 10000 nM -1.69%

Nc1cc(C(Cl)=C(Cl)Cl)c(S(N)(=O)=O)cc1S(N)(=O)=O [clorsulon]
inactive: 1 nM -0.52% | 8.33 nM 2.04% | 100 nM 2.84% | 833.33 nM -0.01% | 10000 nM -2.69%

Oc1c(Cl)cc(Cl)c2cccnc12 [chloroxine]
inactive: 1 nM 2.69% | 8.33 nM 2.44% | 100 nM 1.43% | 833.33 nM -0.59% | 10000 nM -0.15%

C/C(=N\Nc1nnc2c(n1)[nH]c1c(C)cccc12)c1ccccn1
inactive: 1 nM 0.125% | 8.33 nM -0.485% | 100 nM 1.94% | 833.33 nM 1.06% | 10000 nM -7.81%
